Assay outcomes from PubChem BioAssay.
MbtI inh: blocks the Mycobacterium tuberculosis siderophore enzyme MbtI | P9WFX0 | AID 493033 | inhibition, % (no concentration beside the values) | 100,000 compounds, 0.89% hits | purified MbtI enzyme, fluorescence intensity read-out; in the data active means inhibition mostly above about 56%, no sharp cut-off; inactive means mostly below about 77%
MenB inh: Mtb MenB enzyme inhibition. MenB enzyme assay, absorbance read-out. 100,000 compounds, 0.43% hits. P9WNP5. inhibition, % (no concentration beside the values); in the data active means inhibition above about 21%, passing the limit was not always enough
PV pol inh: poliovirus RNA polymerase inhibition | P03300 | % elongation, % (compound at 16.7 µg/mL) | 150,000 compounds, 0.66% hits | poliovirus polymerase elongation, fluorescence polarization; active compounds read low | AID 588519; in the data active means % elongation below about 90%
Target sequence (P03300 1749-2209 limits assumed): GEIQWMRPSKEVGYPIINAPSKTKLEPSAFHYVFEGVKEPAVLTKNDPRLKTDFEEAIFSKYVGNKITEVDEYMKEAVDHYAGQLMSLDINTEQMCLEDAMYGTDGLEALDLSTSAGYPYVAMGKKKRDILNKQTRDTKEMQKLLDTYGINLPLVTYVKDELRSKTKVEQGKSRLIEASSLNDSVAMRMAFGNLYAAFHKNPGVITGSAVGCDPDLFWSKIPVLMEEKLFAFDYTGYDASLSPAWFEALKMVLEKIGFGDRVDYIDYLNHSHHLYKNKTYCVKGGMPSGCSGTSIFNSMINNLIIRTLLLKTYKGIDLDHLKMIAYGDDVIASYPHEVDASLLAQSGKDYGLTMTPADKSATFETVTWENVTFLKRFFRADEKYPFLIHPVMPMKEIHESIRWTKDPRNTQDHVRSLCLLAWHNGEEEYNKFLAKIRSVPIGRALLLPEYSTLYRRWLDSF
Large screens that a line does not name were inactive. An excerpt weighted towards active compounds, which were near 1.4% of everything screened.

Cc1ccc(C(=O)Sc2nc(C)cc(C)n2)cc1	MbtI inh 77.5
COc1ccc(CN2C(=O)CC(Cc3ccccc3)C2=O)cc1OC (centres undefined)	none
O=C(OCn1nnc2ccccc2c1=O)C1CCCCC1	none
CCn1c(=O)c(=O)[nH]c2cc(S(=O)(=O)N(C)C)ccc21	none
CCNc1nc(NCC)nc(NCCO)n1	MenB inh 32.3
CCOC(=O)c1c(NC(=O)c2cc(CC(C)C)on2)sc(C(C)=O)c1C	PV pol inh 81.0 (no result: MbtI inh, MenB inh)
CCO/C=C1/C(=O)NC(=O)c2ccccc21	none
Cc1nc2c3ccccc3nc(NNC(=O)CCC(=O)N3CCN(c4cccc(Cl)c4)CC3)n2n1	none (no result: MbtI inh, MenB inh)
CN(C)S(=O)(=O)c1cccc(C(=O)N=C=S)c1	MbtI inh 95.5, PV pol inh 70.0
Cc1nn(-c2ccccc2)c(Cl)c1C(=O)N1CCN(C)CC1	none (no result: MenB inh)
CS(=O)(=O)Nc1cc(Cl)c(O)c(Br)c1	none
CCOC(=O)c1c(C)n(C)c2ccc(O)cc12	none
CCn1c(CS(=O)(=O)c2cc(C)ccc2C)nc2cc(C(=O)O)ccc21	PV pol inh 81.0
Cc1cc(C)cc(NC(=O)C(Sc2nnc(C)n2C2CC2)c2ccccc2)c1 (centres undefined)	none
COc1ccc(CCNC(=O)CSc2nc(N)cc(N)n2)cc1	none
CCn1c(-c2ccc(OC)cc2)csc1=Nc1ccc(C(=O)O)cc1	none
O/N=C1\CCCc2c1nc(-c1ccccc1Cl)n2O	none (no result: MbtI inh)
O=C1C2CC=CCC2C(=O)N1CC(=O)N1N=C2/C(=C/c3cccs3)CCCC2C1c1cccs1 (centres undefined)	none
COc1ccc(C(=O)n2ncc(C#N)c2N)cc1	none
ONC=NCc1ccccc1OC(F)(F)F	MenB inh 34
CCOC(=O)c1c(NC(=O)c2cc(-c3ccc(OC)c(OC)c3)on2)sc(C)c1C	none (no result: MbtI inh, MenB inh)
O=C(/C=C/Sc1ccccn1)c1ccccc1	none
COCCCn1c(=N)c(C(=O)NC2CCCCC2)cc2c(=O)n3ccccc3nc21	none (no result: MbtI inh, MenB inh)
O=C(CNS(=O)(=O)c1ccccc1)Nc1ccc2c(c1)OCO2	MenB inh 55.9
COC(=O)N/N=C1\CCCCc2ccccc21	none
Oc1ccccc1OCc1ccc2ccccc2n1	none
O=C(O)C(CO)NS(=O)(=O)c1ccc(F)cc1 (centres undefined)	none
O=C(O)CCC(=O)c1cccs1	PV pol inh 82.0 (no result: MenB inh)
CN(C)C(=S)c1nc2ccccc2s1	none
O=C(O)CN1C(=O)Cc2ccccc2C1=O	PV pol inh 24.0
O=c1oc2c3c(ccc2c2ccccc12)OCN(Cc1cccc(Cl)c1)C3	PV pol inh 85.0 (no result: MbtI inh, MenB inh)
NC(=S)Cc1ccc(CC(N)=S)o1	MbtI inh 82
Cc1cccc(C)c1Nc1c(-c2ccccc2F)nc2cccc(C)n12	PV pol inh 88 (no result: MbtI inh, MenB inh)
C/C(=N\NC(=O)c1cccnc1)c1ccc(S(=O)(=O)NCc2ccco2)cc1	none
CSc1ncc2c(n1)-c1ccccc1N(Cc1ccccc1)S2(=O)=O	PV pol inh -15.0 (no result: MbtI inh, MenB inh)
CCO/C=C1\C(=O)N(C)C(=O)c2ccccc21	PV pol inh 10.0 (no result: MenB inh)
Cc1ccc(OCC(=O)Nc2ccc3c(c2)OCO3)c(C(=O)c2cc(C#N)c(=O)n(C3CC3)c2)c1	none
CCCN1CC=C2C(C#N)=C(N)C(C#N)(C#N)C(c3ccc(F)cc3F)C2C1 (centres undefined)	none
COc1ccc(N2CCN(C=C3C(=O)N(C)C(=O)N(C)C3=O)CC2)cc1	none
CCOC(=O)c1c(S(=O)(=O)Nc2ccc3c(c2)OCCO3)c(C)n(C)c1C	none
Cc1ccc(S(=O)(=O)NC(CO)C(=O)O)cc1 (centres undefined)	MenB inh 31
O=C1NCC(COc2cccc3ccccc23)O1 (centres undefined)	none (no result: MenB inh, PV pol inh)
CN(Cc1ccccc1)C(=O)c1ccc(-n2ccc3ccccc32)s1	none
CCn1c(CSc2ncccn2)nc2cc(C(=O)O)ccc21	none
COC(=O)CSc1nc2ccccc2n1CC(=O)N1C(C)CCCC1C (centres undefined)	none
Cn1c(=O)[nH]c2nnc(-c3ccccn3)nc2c1=O	PV pol inh 89.0
COC(=O)c1ccc(C(=O)O)s1	none
COc1cc(OC)cc([C@@H]2[C@@H](C(C)(C)C)C(C#N)(C#N)[C@H]3c4ccccc4C=CN23)c1	none (no result: MbtI inh)
CCCCN(C)C(=O)CCC(=O)NNc1nc2ccccc2c2nc(C)nn12	PV pol inh 81.0 (no result: MbtI inh, MenB inh)
O=C1COc2ccc(-c3csc(-n4nccc4C(F)(F)F)n3)cc2N1	PV pol inh 87.0
O=C(c1ccco1)N(C(=O)c1ccco1)c1nc2ccccc2nc1N1CCOCC1	none
COc1ccc(N2CCN(CC(O)COc3ccccc3)CC2)cc1 (centres undefined)	none
COc1cccc(C(=O)Cn2c(=O)n(CCC(=O)NC3CCCC3)c(=O)c3cc(OC)c(OC)cc32)c1	none
O=C(OCc1cc(=O)oc2cc(O)ccc12)c1cc(Br)ccc1O	none
C/C(=C/C(=O)O)C(=O)Nc1ccccc1F	none
CCOC(=O)c1cnc(SCC(=O)OCC(=O)N2CCc3ccccc32)nc1N	none (no result: PV pol inh)
Cc1oc(-c2cc(Cl)ccc2Cl)cc1C(=O)O	none
O=C(Nc1ccccc1C(F)(F)F)c1cccs1	none (no result: MbtI inh)
CSc1ncc2c(n1)-c1ccccc1N(C)S2(=O)=O	none
CSc1nc(CSc2ccc(C)cc2)nc(N)c1C#N	none
C=CCn1cn[nH]c1=S	MbtI inh 61
CCC(c1n[nH]c(=S)o1)N(C)C (centres undefined)	MbtI inh 84.4, PV pol inh 89.0
CC(C=C1C(=O)NC(=O)NC1=O)c1ccccc1 (centres undefined)	none
COc1ccc(C(CC(=O)N2CCN(Cc3ccccc3)CC2)n2cccc2)cc1 (centres undefined)	none
COC(c1cccs1)c1c(C)[nH]c2ccccc12 (centres undefined)	none (no result: MbtI inh)
Nc1c(-c2ccccc2)nc2sccn12	MbtI inh 88.1, MenB inh 80.8
CCO/C=C1/C(=O)N(Cc2ccc(OC)cc2)C(=O)c2ccccc21	PV pol inh 36.0
COc1nc2c([nH]1)C(c1ccc(OC(C)C)c(OC)c1)C(C#N)=C(N)O2 (centres undefined)	none (no result: MbtI inh)
Nc1ccccc1NS(=O)(=O)c1cccs1	none
COc1ccc(N2CCN(C(=O)CCC(=O)NNc3nc4ccccc4c4nc(C)nn34)CC2)cc1	PV pol inh 87.0 (no result: MbtI inh, MenB inh)
O=C(Cc1nc2ccccc2s1)c1ccccc1	PV pol inh 72.0 (no result: MenB inh)
COCCn1c(C)cc(/C=N/n2c(C)nc3ccccc3c2=O)c1C	none
CCCc1nc(=S)c2ccccc2[nH]1	MbtI inh 91.5
CCNc1nc(Cl)nc(NCC)n1	none (no result: MenB inh)
CCC(=O)N(c1nnc(SCC(=O)c2c(N)n(C)c(=O)[nH]c2=O)s1)C1CC1	none
Cn1cccc1C(=O)Nc1cc(S(C)(=O)=O)ccc1Cl	none
O=C(O)C1CCCN(S(=O)(=O)Cc2ccccc2)C1 (centres undefined)	none
O=C(/C=C/c1ccco1)Nc1cccc(NC(=O)/C=C/c2ccco2)n1	none (no result: MbtI inh)
CCOC(=O)c1c(NC(=O)c2cc(-c3ccccc3OC)on2)sc(C)c1C	PV pol inh 73.0 (no result: MbtI inh, MenB inh)
O=S(=O)(Nc1ccccc1)C(Nc1ccccc1)c1ccccc1F (centres undefined)	none (no result: MenB inh)
COc1ccc(/C=N/n2cn[nH]c2=S)cc1	MbtI inh 70.8
O=c1sc2c(n1-c1ccccc1)SCC1COc3ccccc3C21 (centres undefined)	none
N#Cc1ccc(NC(=O)CCC(=O)c2cccs2)cc1	PV pol inh 83.0
CC1=CC(c2ccccc2)=C(C#N)C(=S)C1CC(=O)c1cccs1 (centres undefined)	PV pol inh 85.0 (no result: MbtI inh)
